Compound activity deposited in PubChem BioAssay by NMMLSC.
An excerpt weighted towards active compounds, which were near 1.3% of everything screened.
AGP1 TOR yeast = modulators of AGP1-GFP expression in yeast TOR pathway, primary screen, cell-based, multiplex flow cytometry, S. cerevisiae, MLPCN library | hit rate 0.02% among 320,000 | 3 h; GFP as percent of DMSO wells | GFP response vs DMSO, % at 10 µM;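 active = GFP response relative to DMSO above a set limit, near screen average plus 3 SD, cut at about 150% in these data; inconclusive = fewer than 70 cells counted for the yeast strain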;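 also: median GFP channel fluorescence of the gated AGP1 strain per well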
Efflux pump mplx = inhibitors of Candida efflux pumps in yeast, primary screen, S. cerevisiae, Nile Red, multiplex; S. cerevisiae Candida pump triplex; hit rate 0.44% among 330,000; inhibition, % at 10 µM;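 active = plate passing quality check with inhibition over a set limit, or well fluorescence over plate mean plus 4 SD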;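 also: Nile Red retained in pooled yeast measured as flow cytometry median fluorescence; 0% = buffer negative control and 100% = Enniatin B positive control; higher means more Nile Red kept so more efflux inhibition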
CIT2 TOR yeast = modulators of CIT2-GFP expression in yeast, primary screen, S. cerevisiae, GFP fusion, multiplex flow cytometry, MLPCN library; S. cerevisiae CIT2-GFP strain, 3 h; 100 means same as DMSO wells; GFP response vs DMSO, % at 10 µM; hit rate 0.065% among 320,000; AID 2029, 2009;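 active = GFP response relative to DMSO above a set limit, near the screen mean plus 3 SD, cut at about 150% in these data; inconclusive = Fewer than 70 cells measured for a yeast strain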;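 also: ratio of well median GFP fluorescence to mean of DMSO wells on the plate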
RPL19A-GFP yeast = RPL19A-GFP expression modulators in yeast, primary screen, cell-based, S. cerevisiae, multiplex flow cytometry, MLPCN. percent response vs DMSO, % at 10 µM. S. cerevisiae RPL19A-GFP strain, 3 h; active compounds read low. hit rate 0.3% among 330,000;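 active = percent response vs DMSO below 50%; inconclusive = fewer than 70 events counted for the yeast strain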;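 also: median channel GFP fluorescence of the barcoded RPL19A-GFP strain; ratio of sample median GFP to plate DMSO average so 100% = DMSO; lower means less RPL19A-GFP as with rapamycin TOR inhibition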
MEP2-GFP yeast = modulators of MEP2-GFP levels in yeast, primary screen, S. cerevisiae, multiplex flow cytometry, MLPCN library; GFP response vs DMSO, % at 10 µM; hit rate 0.51% among 330,000; S. cerevisiae MEP2-GFP strain, 3 h; 100% = DMSO control level;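 active = GFP response versus DMSO above a set limit, roughly screen mean plus 3 SD, cut at about 180% in these data; inconclusive = fewer than 70 cells counted for a yeast strain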;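 also: median GFP fluorescence of the barcode-gated MEP2-GFP cells per well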
LAP4-GFP MLPCN = modulators of LAP4-GFP expression in yeast, primary screen, S. cerevisiae, multiplex flow cytometry, MLPCN library. 3 h; median GFP as percent of DMSO wells. GFP response vs DMSO, % at 10 µM. hit rate 0.34% among 320,000. AID 2023, 2009;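 active = GFP response vs DMSO above a set limit, about the screen mean plus 3 SD, cut at about 150% in these data; inconclusive = under 70 cell events counted for the yeast strain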
* = called active by the depositor; ? = inconclusive; nt = not tested or not shown; [ ] = another dose, or the depositor's remark.

SMILES	AGP1 TOR yeast	Efflux pump mplx	CIT2 TOR yeast	RPL19A-GFP yeast	MEP2-GFP yeast	LAP4-GFP MLPCN
Cc1cccc(C)c1NC(=O)CNC(=O)CN1C(=O)NC2(CCc3ccccc32)C1=O (configuration not stated)	100.8	-0.2	108.1	101.7	102.0	98.8
N#Cc1ccccc1Sc1ccccc1C(=O)OCC(=O)N1CCN(C(=O)c2ccco2)CC1	?	0.2	?	14.7*[may fluoresce violet]	207.0*[may fluoresce violet]	91.2
COc1ccccc1N1CCN(C2CCCN(C(=O)CCc3ccccn3)C2)CC1 (configuration not stated)	84.2	0.0	105.3	103.6	97.4	64.0
CC(C)Sc1cc(N2CCCC2)nc(-c2ccc(F)cc2)n1	93.8	0.3	93.2	90.0	101.5	95.9
CC(=O)Nc1ccc(S(=O)(=O)Nc2ccc3[nH]c(=O)[nH]c3c2)cc1	21.5	0.5	?	43.8*[may fluoresce violet]	653.3*[may fluoresce violet]	106.6
CCN(CC)CCN1C(=O)/C(=C\c2ccc(Cl)c([N+](=O)[O-])c2)SC1=Nc1ccc(OC)cc1	?	0.1	?	53.2	197.3*[may fluoresce violet]	77.5
CCCc1ccc(Oc2cc(NN3CCCCC3)c([N+](=O)[O-])cc2[N+](=O)[O-])cc1	92.7	0.0	103.0	100.0	95.5	121.1
Cc1c(CCO)c(=O)[nH]n1S(=O)(=O)c1ccc([N+](=O)[O-])cc1	115.1	-0.2	155.6*[may fluoresce green]	92.3	103.1	102.1
C=CCOc1ccc(/C(O)=C2/C(=O)C(=O)N(CCCN3CCOCC3)C2c2ccccc2)cc1 (configuration not stated)	?	0.0	?	29.2*[may fluoresce violet]	315.5*[may fluoresce violet]	88.5
O=C(Nc1nccs1)C1CC=CCC1C(=O)OCC(F)(F)C(F)F (configuration not stated)	102.2	0.6	100.1	105.3	98.7	113.5
COc1ccccc1-c1nnc(NC(=O)c2ccc(S(=O)(=O)N3CCCC3)cc2)o1	119.5	0.1	91.2	79.0	98.0	169.3*
Cc1ccc(NS(=O)(=O)c2ccc(-n3cccn3)cc2)cc1F	?	0.1	?	13.9*[may fluoresce violet]	145.9	75.8
O=c1cc(-c2c(F)c(F)c(F)c(F)c2F)oc2ccccc12	104.7	0.1	111.1	101.2	104.6	93.5
O=C(Nc1cccc(Cl)c1N1CCCC1)c1ccc([N+](=O)[O-])o1	80.8	-0.1	66.9	82.1	82.4	211.2*
COc1cccc(C(=O)Nc2ccc3nc(N4CCN(c5ncccn5)CC4)cc(C)c3c2)c1OC	?	0.0	?	17.9*[may fluoresce violet]	271.6*[may fluoresce violet]	71.3
COc1ccc(-c2cc(CNC(=O)CN3CCN(C)CC3)on2)cc1	31.7	-0.3	?	nt	256.8*[may fluoresce violet]	87.4
O=C(COc1ccc([N+](=O)[O-])cc1)Nc1ccc(S(=O)(=O)N2CCOCC2)cc1	24.3	-0.1	?	58.5	398.7*[may fluoresce violet]	96.2
O=C(C1=C(O)C(=O)N(CCN2CCOCC2)C1c1ccc(F)cc1)c1cc2ccccc2o1 (configuration not stated)	?	0.1	?	16.2*[may fluoresce violet]	158.1	69.9
CCN(C(=O)COC(=O)c1nn(-c2ccccc2)c(=O)c2ccccc12)C1CCS(=O)(=O)C1 (configuration not stated)	104.7	0.1	96.1	97.3	94.7	101.5
Cc1cc(NC(=O)C(C)SCC(=O)Nc2cc(C(F)(F)F)ccc2N2CCOCC2)no1 (configuration not stated)	98.3	-0.1	97.5	96.9	102.5	96.9
O=C(Nc1ccncc1)c1ccc(NS(=O)(=O)c2ccc3[nH]c(=O)[nH]c3c2)cc1	104.0	-0.1	105.0	100.1	102.8	99.5
COc1ccc(S(=O)(=O)Nc2ccc(C(F)(F)F)cc2)cc1OC	?	0.1	?	62.3	195.6*[may fluoresce violet]	79.1
O=[N+]([O-])c1ccccc1C1Nc2cccc3cccc(c23)N1	24.3	0.2	?	63.5	476.0*[may fluoresce violet]	103.3
Cc1cc(NC(=O)CCC(=O)N(Cc2cccs2)C(C(=O)NC2CCCC2)c2cccnc2)no1 (configuration not stated)	90.7	0.1	89.3	96.6	91.6	94.3
COc1ccc(Cc2nc3ccc(C(=O)NCC(C)(C)OC)cc3o2)cc1	101.2	0.1	100.4	103.3	104.3	91.5
SMILES	AGP1 TOR yeast	Efflux pump mplx	CIT2 TOR yeast	RPL19A-GFP yeast	MEP2-GFP yeast	LAP4-GFP MLPCN
O=C(Nc1ccccc1N1CCOCC1)c1ccc([N+](=O)[O-])o1	22.2	-2.8	51.7	45.4*	68.3	39.7
O=C(NN1C(=O)/C(=C/C=C/c2ccco2)SC1=S)c1ccncc1	106.5	1.1*	105.6	95.3	99.2	113.8
CCn1c(=N)n(CC(=O)c2ccc(Cl)c(Cl)c2)c2ccccc21	94.5	0.1	97.5	101.2	118.0	102.4
O=C(O)CC(c1cccc(Cl)c1)n1cccc1 (configuration not stated)	101.2	0.0	nt	103.2	96.5	93.6
CCOC(=O)c1oc2ccccc2c1CSc1nnnn1-c1ccc(OC)cc1	?	0.0	?	50.6	247.8*[may fluoresce violet]	87.6
OC(COc1ccc(CNCc2cccnc2)cc1)CN1CCc2ccccc2C1 (configuration not stated)	102.4	-0.3	106.1	104.2	109.1	93.8
O=C(c1cncc(Br)c1)N1CCN(S(=O)(=O)c2ccccc2)CC1	?	0.1	?	55.8	234.2*[may fluoresce violet]	75.1
CCN(CC)Cc1c(O)ccc2c(=O)c(Oc3ccccc3OC)coc12	102.4	0.0	103.3	99.0	100.2	101.2
CCCN=C1N(CC)C[C@@H]2[C@@H]3C(=O)N(C)C(=O)[C@@H]3[C@](CC)(C(=O)OC)N12	nt	0.2	nt	nt	nt	nt
OCC1(Cc2ccccc2)CCCN(Cc2ccc(-c3ccco3)cc2)C1 (configuration not stated)	26.7	-0.1	?	36.2*[may fluoresce violet]	328.3*[may fluoresce violet]	92.5
CCOC(=O)C(=NCCCN(C)C)NNc1ccc(Br)cc1	100.4	0.0	109.9	109.7	108.2	86.6
COCCCNC(=S)Nc1cccc(SC)c1	?	0.5	?	40.6*[may fluoresce violet]	243.0*[may fluoresce violet]	62.0
CN1CCN(CCn2c(=S)[nH]c3ccccc3c2=O)CC1	93.9	0.0	96.1	101.4	101.9	96.0
COc1cc(OC)cc(C(=O)/C=C2\Sc3ccccc3N2C)c1	97.9	-0.3	94.7	97.3	99.9	100.4
Cc1onc(-c2c(F)cccc2Cl)c1C(=O)NC(C)c1ccccc1 (configuration not stated)	26.5	0.1	?	96.9	194.7*[may fluoresce violet]	91.5
O=[N+]([O-])c1ccc(-c2csc3[n+]2CCS3)cc1	94.9	-0.1	97.0	93.1	98.3	96.5
COC(=O)c1c(NC(=O)c2nn(C)cc2Cl)sc2c1CCCC2	92.8	0.3	95.5	94.4	103.6	93.7
Cn1cccc1/C=N/NC(=O)c1cc2ccccc2cc1O	102.0	-0.1	95.9	104.7	99.2	92.3
